The results in this text go back to PubChem BioAssay AID434926 (Sanford-Burnham Center for Chemical Genomics, 2010).

The structures appear in SMILES notation. This is one part of the list. A number with no mark means an inactive call.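 Rule for the calls: active = at least twofold enzyme activation in any of six single-dose repeats, which the averaged readout prints as negative percent; inactive = the rest.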

This assay deals with Intestinal-type alkaline phosphatase (Homo sapiens) (UniProt P09923). The experiment in a line: enhancement of intestinal alkaline phosphatase activity – biochemical, luminescence, single concentration, uHTS hits, confirmation (AID 434926). Conditions: purified IAP, CDP-Star luminescence, 30 min; at 8.3 µM; active compounds read low.
Sequence of Intestinal-type alkaline phosphatase (Homo sapiens) (P09923 whole entry, looked up): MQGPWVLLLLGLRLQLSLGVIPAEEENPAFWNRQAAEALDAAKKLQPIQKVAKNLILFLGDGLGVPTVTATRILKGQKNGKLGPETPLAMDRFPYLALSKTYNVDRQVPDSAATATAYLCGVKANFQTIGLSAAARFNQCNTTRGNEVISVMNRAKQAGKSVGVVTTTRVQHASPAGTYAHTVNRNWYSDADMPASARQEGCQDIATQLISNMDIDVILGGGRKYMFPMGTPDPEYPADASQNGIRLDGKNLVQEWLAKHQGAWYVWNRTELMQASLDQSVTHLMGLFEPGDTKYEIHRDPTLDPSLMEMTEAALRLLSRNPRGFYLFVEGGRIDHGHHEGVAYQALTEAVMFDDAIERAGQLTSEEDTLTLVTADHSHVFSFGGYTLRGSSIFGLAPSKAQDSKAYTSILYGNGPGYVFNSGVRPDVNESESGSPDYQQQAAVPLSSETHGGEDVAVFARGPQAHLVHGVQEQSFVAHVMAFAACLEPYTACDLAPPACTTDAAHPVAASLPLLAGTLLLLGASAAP

On to `CN(c1ccccc1)c1ccc([N+](=O)[O-])c2nonc12`, for which the activation (%Activity, negative = activation) is -1.35%.

Take `COc1ccccc1N=Nc1c(O)[nH]c(=S)[nH]c1=O`: the activation (%Activity, negative = activation) was 4.66%.
